Test results from the supplement of paper PMC6555819.

Test system: RARg homodimer (NR concentration 270 nM)
Assay: PBM binding z-score (relative to random genomic background probes); higher = stronger binding; sequences stand for … in GC…GCGATTGACAGCGTAGAATGAAGG
Procedure, shortened: (§1)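 For binding z-scores, the reference was random background probes on custom Agilent 4×180K protein-binding microarrays. These arrays were incubated 1 h with ligand-free nuclear receptor dimers in PBS pH 7.4, 2% milk, 0.02% Triton X-100, 1 mM DTT, 0.2 mg/mL BSA and 0.4 mg/ml salmon testes DNA. Fluorescence was scanned after antibody detection of each partner (one per run) and regression-normalized.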

| Sequence | PBM binding z-score |
| --- | --- |
| CGAGACAGGTGAAAGGTAACTCAGTCTGGTACGC | 0.702 |
| TGAATGAGGTTATAAGAGCAGGGAACGTTGCAAA | 0.87 |
| CCTGCTAGGTGATGGTCAGCTAATCTACAGTATG | 0.108 |
| TCTGCTAGGTCAGTTGGTCAACTAACGAGCTGCC | 3.64 |
| TCATGTAGATCAATAGAGGTTAAGAAAGTGCGCT | 0.576 |
| TGAATGAGGTTAGAAGATCAGGGAACGTTGCAAA | 0.936 |
| CCGACAGGGGCAGAAAGGTTACCATACCATCCGG | 1.71 |
| CCGGCTGGGGCAAGGTTACCATAACGCACAGCCA | 1.27 |
| TTACCAAGGTGTGCTGAGGTCGTTGATCCAACTC | -0.154 |
| GGAACGAAGGCAAGTTGATAGCAGAGTTTGATGG | -0.138 |
| ATATGCAGGTTACATCCGGGTCATTCAGGCTATG | 2.1 |
| CCTACTGGGCCACGAAAGTTCATTGATTCAGTGA | 2.29 |
| ATATGTAGGTTGCATCCGGGTCATTCAGGCTATG | 1.12 |
| TCTTATAGGTAATACAGGTGAAAGTCGGCATCTA | 0.709 |
| TCGAGTAGGTTAGTCGAGGCATTCAGCCAACATA | -0.249 |
| CCAAGTAGGTTATGGGGCATTCAGGCAACGGTGA | 0.608 |
| ATTTGTAGGTTAAGGGTCATTCAGGTTGGTTCGC | 4.15 |
| TCTTGTAGATCAAGCAGATTAAGAAAGCCTGAGT | -0.298 |
| GTACCAAGGTGAATAGGTCGATGATGAGTAGGCG | 1.57 |
| CATACAGGATCAGCTAGGCCAGAGTAGGGACGGC | 0.213 |

| Sequence | PBM binding z-score |
| --- | --- |
| ACAGACAGGTGAGTGAATGTAACTCAGCTGGACG | 0.453 |
| TGAATGAGGTTAAAGATCATGGAACGTGGCGTCG | 1.32 |
| CAAACTAGGACACAGAGGTCAAAGTCCGTGCGTA | 5.17 |
| CGTCCAAGGTGAATGCTAGGTCAGTGAAAGCATT | 1.91 |
| TTTTGTAGATCAGCAGGTTAAGAAAGCTGGCCAA | -0.252 |
| TGAATGAGGTTAGAGATCAGGGAACGTGGCGTCG | 0.944 |
| TCATATAGGTAAATGCCAGGTGAAAGTCCGATCT | 0.433 |
| CCTACTGGGCCACAAAAGGTCATTGATTCAGTGA | 3.91 |
| CATACTGGGCCATCAGGTCATTGATATCAACGTT | 2.08 |
| ATATGTAGGTTACATCCGCGTCATTCAGGCTATG | 1.09 |
| GCAGACAGGTGAAACGCAGGTAACTTAGGGTGGC | 0.154 |
| ATATGTAGGTTAGCTGGGGTCTTTCAGACTAGGC | 0.709 |
| GCTTGTAGATCAATGTTAAGAAAGACTAAGCTAA | -0.155 |
| ACCCGGAGGACAAAGGTCAGAGCTACGCCAGTGA | 5.22 |
| ACTTACGGGTCAACGATGTTATAGCACGCGTATA | 5 |
| CCTACTGGGCCACGAAAGATCATTGATTCAGTGA | 0.283 |
| CCTACTGGGCCATCAGGTCCTTGATATCAACGTT | 0.0919 |
| GCTTCTAGATCAAGGTTAAGAAAGACTAAGCTAA | 0.347 |
| CAAACTAGGTCACCGGAAGCTCAAAGTCCGCATG | 5.66 |
| CGTCAAAGTTCAACTAAGGGAACGTAAAGCACGC | 6.56 |

Test system: RXRa DBDmut IVT, anti-RXR (DBD mutation: RXRa K156A/R161A, NR concentration 90 nM)
Assay: as above
Procedure, shortened: as §1

| Sequence | PBM binding z-score |
| --- | --- |
| CGAGACAGGTGAAAGGTAACTCAGTCTGGTACGC | -0.262 |
| TGAATGAGGTTATAAGAGCAGGGAACGTTGCAAA | 0.547 |
| CCTGCTAGGTGATGGTCAGCTAATCTACAGTATG | -0.024 |
| TCTGCTAGGTCAGTTGGTCAACTAACGAGCTGCC | 0.186 |
| TCATGTAGATCAATAGAGGTTAAGAAAGTGCGCT | 1.27 |
| TGAATGAGGTTAGAAGATCAGGGAACGTTGCAAA | -0.437 |
| CCGACAGGGGCAGAAAGGTTACCATACCATCCGG | -0.361 |
| CCGGCTGGGGCAAGGTTACCATAACGCACAGCCA | -1.12 |
| TTACCAAGGTGTGCTGAGGTCGTTGATCCAACTC | 0.555 |
| GGAACGAAGGCAAGTTGATAGCAGAGTTTGATGG | 0.098 |
| ATATGCAGGTTACATCCGGGTCATTCAGGCTATG | 0.784 |
| CCTACTGGGCCACGAAAGTTCATTGATTCAGTGA | 1.34 |
| ATATGTAGGTTGCATCCGGGTCATTCAGGCTATG | 0.735 |
| TCTTATAGGTAATACAGGTGAAAGTCGGCATCTA | 1.75 |
| TCGAGTAGGTTAGTCGAGGCATTCAGCCAACATA | -0.0873 |
| CCAAGTAGGTTATGGGGCATTCAGGCAACGGTGA | 0.0857 |
| ATTTGTAGGTTAAGGGTCATTCAGGTTGGTTCGC | 2.49 |
| TCTTGTAGATCAAGCAGATTAAGAAAGCCTGAGT | 0.446 |
| GTACCAAGGTGAATAGGTCGATGATGAGTAGGCG | -0.426 |
| CATACAGGATCAGCTAGGCCAGAGTAGGGACGGC | -0.652 |

| Sequence | PBM binding z-score |
| --- | --- |
| ACAGACAGGTGAGTGAATGTAACTCAGCTGGACG | -0.311 |
| TGAATGAGGTTAAAGATCATGGAACGTGGCGTCG | 0.839 |
| CAAACTAGGACACAGAGGTCAAAGTCCGTGCGTA | 2.31 |
| CGTCCAAGGTGAATGCTAGGTCAGTGAAAGCATT | -0.198 |
| TTTTGTAGATCAGCAGGTTAAGAAAGCTGGCCAA | -0.708 |
| TGAATGAGGTTAGAGATCAGGGAACGTGGCGTCG | -0.0534 |
| TCATATAGGTAAATGCCAGGTGAAAGTCCGATCT | 1.64 |
| CCTACTGGGCCACAAAAGGTCATTGATTCAGTGA | 0.362 |
| CATACTGGGCCATCAGGTCATTGATATCAACGTT | 0.904 |
| ATATGTAGGTTACATCCGCGTCATTCAGGCTATG | 0.366 |
| GCAGACAGGTGAAACGCAGGTAACTTAGGGTGGC | -0.334 |
| ATATGTAGGTTAGCTGGGGTCTTTCAGACTAGGC | 0.448 |
| GCTTGTAGATCAATGTTAAGAAAGACTAAGCTAA | 0.255 |
| ACCCGGAGGACAAAGGTCAGAGCTACGCCAGTGA | 0.737 |
| ACTTACGGGTCAACGATGTTATAGCACGCGTATA | 2.19 |
| CCTACTGGGCCACGAAAGATCATTGATTCAGTGA | -0.361 |
| CCTACTGGGCCATCAGGTCCTTGATATCAACGTT | -0.586 |
| GCTTCTAGATCAAGGTTAAGAAAGACTAAGCTAA | 0.0774 |
| CAAACTAGGTCACCGGAAGCTCAAAGTCCGCATG | 1.98 |
| CGTCAAAGTTCAACTAAGGGAACGTAAAGCACGC | 4.65 |
